According to PubChem BioAssay (NCATS):
Results filed as inconclusive are left out. Calls of active or inactive are those of the source. Unless noted, calls follow the shape of the dose curve; as a rule, active = well fitted curve in the direction sought with a large enough effect; inconclusive = small, poorly fitted or top-dose-only effect, or another doubt; inactive = no such curve, though single readings can be large; an effect the other way counts as inactive or inconclusive.

Columns and labels:
[1] = Confirmation and Secondary Assay for Modulators of Hemoglobin Beta Chain Splicing at IVS2 654 locus (AID 910);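 also: per-well total GFP intensity by laser scanning cytometry after 2-day treatment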
How it was run: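 HeLa cells stably carrying EGFP interrupted by mutant beta-globin IVS2-654 intron (CMV-driven) were treated with compound for 2 days at 37C; corrected splicing was scored as total peak GFP intensity per well (488 nm excitation, 500-520 nm emission).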

[2] = molecular target: Ubiquitin carboxyl-terminal hydrolase 1 (Homo sapiens) (UniProt O94782); assay: Inhibitors of USP1/UAF1: Pilot qHTS (AID 504865);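 also: rhodamine fluorescence freed from ubiquitin-rhodamine substrate followed over time; top concentration of the series differs between compounds; nearly all actives have a fitted effect of over 35% in size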
Chain of Ubiquitin carboxyl-terminal hydrolase 1 (Homo sapiens) (O94782 whole entry, looked up): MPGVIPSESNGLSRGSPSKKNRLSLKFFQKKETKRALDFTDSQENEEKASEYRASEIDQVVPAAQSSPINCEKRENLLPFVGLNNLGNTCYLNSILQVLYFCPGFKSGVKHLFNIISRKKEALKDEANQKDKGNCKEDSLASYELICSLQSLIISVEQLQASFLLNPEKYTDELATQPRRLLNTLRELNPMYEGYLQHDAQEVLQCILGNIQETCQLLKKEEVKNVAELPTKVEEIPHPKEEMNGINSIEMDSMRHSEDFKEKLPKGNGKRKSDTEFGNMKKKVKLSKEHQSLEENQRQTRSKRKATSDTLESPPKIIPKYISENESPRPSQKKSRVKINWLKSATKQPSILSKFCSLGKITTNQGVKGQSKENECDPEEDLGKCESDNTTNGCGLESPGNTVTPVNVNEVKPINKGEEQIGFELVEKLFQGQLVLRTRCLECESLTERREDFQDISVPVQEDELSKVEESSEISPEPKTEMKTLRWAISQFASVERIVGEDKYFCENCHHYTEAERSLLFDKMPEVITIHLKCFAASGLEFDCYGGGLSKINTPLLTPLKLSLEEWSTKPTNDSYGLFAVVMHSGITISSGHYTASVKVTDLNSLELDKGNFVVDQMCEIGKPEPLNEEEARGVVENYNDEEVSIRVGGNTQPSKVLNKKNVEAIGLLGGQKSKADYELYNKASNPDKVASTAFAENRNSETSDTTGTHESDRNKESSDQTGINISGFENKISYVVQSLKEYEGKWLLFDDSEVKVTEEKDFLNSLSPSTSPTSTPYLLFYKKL
How it was run: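 USP1/UAF1 complex at 1 nM preincubated 15 min at room temperature with compound, then Ub-Rho substrate added at 150 nM final. Fluorescence (480/540 nm) read kinetically in 50 mM HEPES pH 7.8, 0.5 mM EDTA, 1 mM TCEP, 0.1 mg/ml BSA, 0.01% Tween-20.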

[3] = S16 Schwann cell PMP22 intronic element firefly luciferase assay (AID 624032); also: nearly all actives have a fitted effect of over 30% in size
How it was run: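 Rat S16 Schwann cells stably carrying a PMP22 intronic element-driven Fluc reporter were seeded overnight, then exposed to compounds for 24 h at 37 °C. Luminescence was normalized to PTC124 (positive control) and DMSO (0% activity).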

[4] = S16 Schwann cell PMP22 intronic element beta-lactamase assay (AID 624044; calls by dose curve; also: nearly all actives have a fitted effect of over 15% in size)
How it was run: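 Rat S16 Schwann cells with beta-Lac driven by a PMP22 intronic element, compound-treated 24 h at 37 °C. LiveBLAzer FRET B/G read: 460 nm normalized to potassium clavulanate vs DMSO; 535 nm FRET as viability; concentration-effect curves classified.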

3D7 = assay: qHTS profiling for inhibitors of Plasmodium falciparum proliferation (AID 504749); also: nearly all actives have a fitted effect of over 60% in size; details: P. falciparum in erythrocytes, SYBR Green DNA, 72 h; series mostly up to 28.7 µM
How it was run: (§1)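 P. falciparum-infected erythrocytes (0.3% parasitemia, 2.5% hematocrit final) were exposed to compounds for 72 h at 37 C in 5% CO2, then lysed with SYBR Green buffer overnight at room temperature; parasite DNA fluorescence was normalized to artemisinin and DMSO controls.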

7G8 = assay: as above; details: P. falciparum in erythrocytes, SYBR Green DNA, 72 h; series mostly up to 28.7 µM
How it was run: as §1

AA1029 = assay: as above; details: P. falciparum in erythrocytes, SYBR Green DNA, 72 h; series mostly up to 28.7 µM
How it was run: as §1

CP215 = assay: as above; details: P. falciparum in erythrocytes, SYBR Green DNA, 72 h; series mostly up to 28.7 µM
How it was run: as §1

CP260 = assay: as above; details: P. falciparum in erythrocytes, SYBR Green DNA, 72 h; series mostly up to 28.7 µM
How it was run: as §1

CP286 = assay: as above; details: P. falciparum in erythrocytes, SYBR Green DNA, 72 h; series mostly up to 28.7 µM
How it was run: as §1

CP291 = assay: as above; details: P. falciparum in erythrocytes, SYBR Green DNA, 72 h; series mostly up to 28.7 µM
How it was run: as §1

CP297 = assay: as above; details: P. falciparum in erythrocytes, SYBR Green DNA, 72 h; series mostly up to 28.7 µM
How it was run: as §1

CP315 = assay: as above; details: P. falciparum in erythrocytes, SYBR Green DNA, 72 h; series mostly up to 28.7 µM
How it was run: as §1

CP335 = assay: as above; details: P. falciparum in erythrocytes, SYBR Green DNA, 72 h; series mostly up to 28.7 µM
How it was run: as §1

DIV14 = assay: as above; details: P. falciparum in erythrocytes, SYBR Green DNA, 72 h; series mostly up to 28.7 µM
How it was run: as §1

Dd2 = assay: as above; details: P. falciparum in erythrocytes, SYBR Green DNA, 72 h; series mostly up to 28.7 µM
How it was run: as §1

GB4 = assay: as above; details: P. falciparum in erythrocytes, SYBR Green DNA, 72 h; series mostly up to 28.7 µM
How it was run: as §1

ICS = assay: as above; details: P. falciparum in erythrocytes, SYBR Green DNA, 72 h; series mostly up to 28.7 µM
How it was run: as §1

JCK = assay: as above; details: P. falciparum in erythrocytes, SYBR Green DNA, 72 h; series mostly up to 28.7 µM
How it was run: as §1

TAB165 = assay: as above; details: P. falciparum in erythrocytes, SYBR Green DNA, 72 h; series mostly up to 28.7 µM
How it was run: as §1

Measured: Potency

N[C@@H](Cc1ccccc1)C(=O)O
inactive: [1] | [2] | [3] | [4] | 3D7 | 7G8 | AA1029 | CP215 | CP260 | CP286 | CP291 | CP297 | CP315 | CP335 | DIV14 | Dd2 | GB4 | ICS | JCK | TAB165

COc1cccc2c1C(=O)c1c(O)c3c(c(O)c1C2=O)C[C@](O)(C(=O)CO)C[C@@H]3O[C@H]1C[C@H](N)[C@@H](O)[C@H](C)O1
inactive: [2] | [3] | [4] | 3D7 | 7G8 | AA1029 | CP215 | CP260 | CP286 | CP291 | CP297 | CP315 | CP335 | DIV14 | Dd2 | ICS | JCK | TAB165

CC1(C)[C@@H]2CC[C@]1(C)[C@@H](OC(=O)CSC#N)C2
inactive: [2] | [3] | [4] | 3D7 | AA1029 | CP215 | CP260 | CP286 | CP291 | CP297 | CP315 | CP335 | DIV14 | Dd2 | GB4 | JCK | TAB165

COc1ccccc1-c1ccc2ncnc(NCc3cccnc3)c2c1
inactive: [1]
